Screening results deposited in PubChem BioAssay by several laboratories.
This is a sample that favours compounds with a hit; in the whole collection about 2.8% have one here.
Platelet DG rel – inhibitors of platelet dense granule secretion, primary screen, cell-based, MLPCN, human platelets; human platelet-rich plasma, SFLLRN dense granule ATP release, luminescence; inhibition, %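 (compounds screened at 7.5 µM in platelet-rich plasma)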; 300,000 compounds, 0.22% hits;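 active = mean replicate score, as percent of positive control, at or above 50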
SENP7 block – SENP7 protease inhibitors, primary screen, biochemical, luminescence, uHTS; Sentrin-specific protease 7 (Homo sapiens), Q9BQF6; recombinant SENP7, Z-RLRGG-aminoluciferin luminescence, 40 min; inhibition, % at 5 µM; 330,000 compounds, 1.5% hits; AID 434973, 2010;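 active = inhibition above about 50% at the single test dose, limit read from the data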;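 note: plate controls were DMSO with enzyme for no effect and no enzyme buffer wells for full effect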
Target sequence (Q9BQF6 706-1050 limits assumed): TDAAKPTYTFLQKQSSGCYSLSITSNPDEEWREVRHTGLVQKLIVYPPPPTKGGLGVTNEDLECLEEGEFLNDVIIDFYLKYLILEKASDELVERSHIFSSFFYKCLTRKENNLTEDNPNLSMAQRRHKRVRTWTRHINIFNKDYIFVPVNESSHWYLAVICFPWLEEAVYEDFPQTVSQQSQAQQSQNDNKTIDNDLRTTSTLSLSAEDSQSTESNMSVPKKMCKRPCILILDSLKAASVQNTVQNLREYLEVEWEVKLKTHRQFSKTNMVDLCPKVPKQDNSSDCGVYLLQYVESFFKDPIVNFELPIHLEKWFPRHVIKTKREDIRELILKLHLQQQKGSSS
SENP8 block-1 – human SENP8 protease inhibitors, primary screen, biochemical, fluorescence, Nedd8 protein substrate, uHTS; Sentrin-specific protease 8 (Homo sapiens), Q96LD8; recombinant SENP8; inhibition, % at 20 µM; 360,000 compounds, 0.64% hits; AID 602440, 2012; in the data active = inhibition mostly above about 40%, no sharp cut-off; inactive = mostly below about 27%
Target sequence (Q96LD8 whole entry, looked up): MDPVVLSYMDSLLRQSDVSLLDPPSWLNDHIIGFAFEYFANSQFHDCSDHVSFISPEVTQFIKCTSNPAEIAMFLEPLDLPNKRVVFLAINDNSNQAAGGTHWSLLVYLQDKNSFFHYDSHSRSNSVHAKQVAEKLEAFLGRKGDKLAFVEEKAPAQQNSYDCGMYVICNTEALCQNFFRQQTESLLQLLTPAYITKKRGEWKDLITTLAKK
SENP8 block-2 – SENP8 protease inhibitors, primary screen, biochemical, luminescence. 330,000 compounds, 1.2% hits. Sentrin-specific protease 8 (Homo sapiens), Q96LD8. AID 2540, 2010. purified SENP8, Z-RLRGG-aminoluciferin cleavage. inhibition, % at 10 µM; in the data active = inhibition above about 50%
HSP90 inh – HSP90 inhibitors, primary screen, cell lysate, luminescence; Heat shock protein HSP 90 (rabbit reticulocyte lysate; luciferase refolding); Rabbit reticulocyte lysate, luciferase refolding luminescence, 3 h; inhibition, % at 5.6 µM; 290,000 compounds, 0.91% hits; AID 1789, 2009;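 active = inhibition above the screen-wide mean plus 3 SD, computed separately per campaign, cut at about 16% in these data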;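 note: 0% = DMSO wells and 100% = 60 µM geldanamycin wells; inhibitors lower the luminescence because luciferase stays unfolded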
SENP6 inh – SENP6 protease inhibitors, primary screen, biochemical, luminescence, uHTS | Sentrin-specific protease 6 (Homo sapiens), Q9GZR1 | Recombinant SENP6 catalytic domain, aminoluciferin luminescence | inhibition, % at 10 µM | 330,000 compounds, 1.8% hits | AID 2599, 2010;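 active = inhibition above about 50% at the single tested dose, limit read from the data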;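 note: plate controls were DMSO wells with enzyme for no effect and DMSO wells lacking enzyme for full effect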
SENP8 conf – SENP8 protease inhibitors, retest, confirmation, biochemical, luminescence, single concentration. shares compounds with SENP7 block. 6,200 compounds, 40% hits. inhibition, % at 12.5 µM. AID 488912, 2010. Recombinant SENP8, Z-RLRGG-aminoluciferin luminescence, 60 min;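 active = mean inhibition across replicates above about 50%, limit read from the data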
SENP6 conf – SENP6 protease inhibitors, confirmation, biochemical, luminescence, single concentration | 6,200 compounds, 58% hits | recombinant SENP6, Z-RLRGG-aminoluciferin luminescence | AID 488915, 2010 | shares compounds with SENP7 block | inhibition, % at 12.5 µM
SENP7 confirm – SENP7 protease inhibitors, retest, confirmation, biochemical, luminescence, single concentration | recombinant SENP7, Z-RLRGG-aminoluciferin luminescence, 40 min | inhibition, % at 12.5 µM | shares compounds with SENP7 block | 6,200 compounds, 69% hits
Casp3 SENP sel – caspase-3 protease inhibitors, confirmation, selectivity assay for SENP inhibitor project, biochemical, single concentration; 6,200 compounds, 60% hits; shares compounds with SENP7 block; AID 488918, 2010; purified caspase-3, Z-DEVD-aminoluciferin luminescence, 60 min; inhibition, % at 12.5 µM;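 active = mean inhibition above about 50%, limit read from the data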;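 note: plate controls were enzyme with DMSO for no effect and wells without caspase-3 for full effect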
Luc interf – interferes with luciferase luminescence in SENP counter-screen. shares compounds with SENP7 block. Pre-incubated SENP8/Z-RLRGG-aminoluciferin, luciferase luminescence interference. inhibition, % at 12.5 µM. 6,200 compounds, 39% hits;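 active = mean inhibition above about 50% when retested at one dose, limit read from the data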;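 note: plate controls were DMSO wells with completed reaction for no effect and substrate without enzyme for full effect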
* = called active by the depositor; . = no result shown.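 Rule for the calls, unless noted: active = mean inhibition above about 50% in the one-dose retest (limit read from the data); inactive = the rest.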

SMILES	Platelet DG rel	SENP7 block	SENP8 block-1	SENP8 block-2	HSP90 inh	SENP6 inh	SENP8 conf	SENP6 conf	SENP7 confirm	Casp3 SENP sel	Luc interf
COc1cccc2sc3ccc(C#CC4(O)CCCCC4)cc3c(=O)c12	22.5	87.8*	-320.5	89.4*	8.1	93.1*	90.9*	95.1*	99.6*	81.8*	46.2
Cc1ccc(N=Cc2c(O)c3ccccc3oc2=O)c(C)c1	3.0	85.8*	-152.0	45.6	6.2	42.4	53.3*	52.1*	34.9	43.9	1.8
COc1ccc(C(=O)Nc2ccccc2C(=O)O)cc1Cl	5.4	91.6*	13.8	94.3*	1.7	96.9*	96.4*	96.9*	100.6*	95.4*	95.6*
COc1ccc(-c2nc3cc([N+](=O)[O-])ccc3o2)cc1	-1.4	76.9*	24.5	17.0	1.5	33.6	30.9	36.0	49.8	59.4*	12.6
CC(=O)Nc1nc2c(F)cccc2s1	0.4	-0.1	-1.9	3.3	-1.5	-4.4	.	.	.	.	.
CC(C)C(=O)Nc1ccc(-c2nnc(-c3ccccc3)o2)cc1	9.5	75.5*	-311.3	58.1*	9.5	61.3*	12.4	12.6	18.8	22.5	7.3
CCCNC(=O)CCn1c(=S)oc2ccccc21	3.3	-1.2	7.5	-6.7	-1.6	57.8*	-0.5	-1.9	7.1	5.7	0.1
Cc1ncc(N=Nc2ccccc2Cl)c(-c2ccccc2)n1	2.2	2.4	21.5	5.3	0.6	8.9	.	.	.	.	.
CCC(=O)Nc1c(C#N)c2nc3ccccc3nc2n1-c1ccccc1C	-9.2	4.0	-337.2	-2.4	1.3	54.5*	6.0	1.3	-3.2	-3.1	-2.2
COc1ccc(-c2cc(C(=O)Nc3cccc(C(C)=O)c3)no2)cc1	3.1	-7.1	14.1	-3.3	-5.1	0.4	.	.	.	.	.
CCn1c(SCC(=O)c2ccc(O)c(O)c2)nnc1-c1ccc(C)cc1	-26.8	11.6	31.6	1.5	-3.0	-14.4	.	.	.	.	.
CC1CCCN(CCCNC(=O)c2ccc(N3CCCC3=O)cc2)C1 (stereo not given)	-11.8	-2.6	10.1	1.1	-6.6	6.0	.	.	.	.	.
C=CCn1c(O)c(N=Nc2ccccc2O)c2ccccc21	.	8.6	17.0	-7.7	.	-5.8	.	.	.	.	.
c1ccc(-c2cc(-c3nc(-c4ccccn4)no3)c3ccccc3n2)cc1	-1.7	7.0	-290.1	1.7	2.1	-0.2	.	.	.	.	.
O=c1oc2cc(O)ccc2c2oc3cc(O)ccc3c12	-1.7	6.7	-375.5	69.2*	0.5	73.6*	44.7	50.0	89.3*	62.7*	12.4
CN(C)C(=O)c1nc2ccccc2s1	-8.1	14.1	13.3	1.2	0.2	-18.0	.	.	.	.	.
O=C(NCc1ccc(-n2cccc2)cc1)c1cccc(F)c1	32.5	-3.0	10.7	-5.5	-3.7	-14.3	.	.	.	.	.
O=C(Nc1ccc(F)c(Cl)c1)c1nsc(Cl)c1Cl	26.3	95.9*	14.7	91.3*	-0.6	93.3*	52.8*	73.5*	87.3*	80.0*	26.9
c1ccc(-c2noc(-c3ccno3)n2)nc1	1.3	7.3	28.6	-4.7	-1.6	-17.1	.	.	.	.	.
COCn1c(-c2cccc(Br)c2)nc2ccccc21	0.3	39.8	10.5	22.0	4.0	50.9*	22.9	20.3	65.4*	41.9	54.9*
CCOCC(=O)Nc1nc2ccc(OCC)cc2s1	12.9	62.6*	7.8	36.9	-0.4	71.4*	56.0*	50.8*	81.1*	78.8*	61.8*
O=C(Nc1cccnc1)c1cc(-c2ccc(Cl)cc2Cl)on1	-0.2	64.1*	1.7	-4.2	0.4	15.0	18.5	20.2	17.1	18.3	7.5
COc1ccc2nc(NC(=O)CSc3cn[nH]n3)sc2c1	-2.1	6.8	-4.6	11.0	-0.2	50.2*	31.0	27.5	65.1*	62.0*	59.5*
COc1ccc(N(C(=O)CNC(=O)c2ccco2)C(C(=O)NC2CCCCC2)c2ccco2)cc1 (stereo not given)	-0.5	-4.0	24.2	0.4	-2.0	60.3*	5.1	-1.8	-6.6	4.7	-3.1
Nc1ccc(N(CCO)CCO)cc1	8.4	21.5	65.2*	29.0	3.1	56.6*	20.0	21.5	14.8	5.8	4.4
SMILES	Platelet DG rel	SENP7 block	SENP8 block-1	SENP8 block-2	HSP90 inh	SENP6 inh	SENP8 conf	SENP6 conf	SENP7 confirm	Casp3 SENP sel	Luc interf
O=C(Cc1cccs1)Nc1ccc(F)c(F)c1	2.7	1.8	1.2	-1.1	1.3	-21.9	.	.	.	.	.
Cc1ccc(C2/C(=C(\O)c3ccc4c(c3)OCCO4)C(=O)C(=O)N2Cc2cccnc2)cc1 (stereo not given)	5.2	2.6	-11.2	-7.1	-2.4	-6.6	.	.	.	.	.
CCn1nccc1C(=O)Nc1ccc(C)c(C)c1	17.0	82.0*	10.2	65.4*	-4.7	70.2*	69.0*	63.5*	90.7*	83.8*	75.0*
N/C(=N\OC(=O)c1ccc(Cl)cc1Cl)c1ccncc1	17.7	62.4*	15.1	59.0*	-2.2	76.8*	62.3*	63.5*	84.2*	73.3*	63.5*
Cc1ccc2oc(-c3ccco3)nc2c1	6.5	54.7*	-186.5	43.9	-2.7	66.4*	-13.5	11.5	75.6*	21.5	0.0
O=C(CNc1cccc2ccccc12)N/N=C/C=C/c1ccco1	3.9	32.3	-85.7	60.5*	5.2	82.3*	1.4	5.5	13.2	4.4	2.7
O=C(N/N=C/c1cccs1)c1[nH]ncc1Br	18.8	76.4*	8.6	49.9	0.6	75.9*	60.8*	58.4*	86.3*	89.7*	68.1*
Cc1ccc(CNC(=O)c2ccc(F)c(S(=O)(=O)N3CCOCC3)c2)cc1	.	3.0	7.5	-4.4	.	-24.4	.	.	.	.	.
CCCCNC(=O)c1ccc(NC(=O)CC2SC(N3CCCC3)=NC2=O)cc1 (stereo not given)	.	-9.8	5.2	-5.7	.	-14.8	.	.	.	.	.
